Screening results as filed in PubChem BioAssay.
The list is not random: actives were taken first. Their share in the collection is about 2.9%.
ClpP mod = qHTS Assay for Activators of ClpP. ATP-dependent Clp protease proteolytic subunit (Bacillus subtilis (strain 168)), P80244. 340,000 tested, 1.9% active. Potency, µM (doses to about 57.5 µM), without a hit: at the top dose activity change, negative = active. purified B. subtilis ClpP, FRET peptide cleavage, 20 min; active means well fitted falling curve with a large enough effect; inconclusive means small, poorly fitted or top-dose-only effect; inactive means no such curve, though single readings can be large or run the other way; further: potency means the concentration at half of the fitted maximal effect; the source files actives as falling curves though it sought activators and does not explain the sign; nearly all actives have a fitted effect of over 65% in size
Target sequence (P80244 whole entry, looked up): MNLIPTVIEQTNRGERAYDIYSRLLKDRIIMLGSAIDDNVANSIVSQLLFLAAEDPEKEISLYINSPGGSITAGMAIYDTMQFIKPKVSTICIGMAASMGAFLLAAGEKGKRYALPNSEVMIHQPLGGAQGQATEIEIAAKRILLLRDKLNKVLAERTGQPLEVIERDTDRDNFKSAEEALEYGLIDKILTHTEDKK
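Purified B. subtilis ClpP, 10 microg/mL final in Tris/HCl pH8 with KCl, BSA, glycerol and Tween-20, cleaved an Abz/nitrotyrosine-quenched decapeptide. Fluorescence (ex 320, em 430) was read at 0 and 20 min at room temperature. Delta was normalized to 5.8 microM ADEP and DMSO/no-enzyme controls.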
p53 reactivation = qHTS assay for re-activators of p53 using a Luc reporter | H1299 p53-A138V BP100-luciferase reporter, luminescence, 24 h | Potency, µM (top dose mostly 92.2 µM), for inactives: at the top dose activity change, positive = activation, actives largely listed as activators | 320,000 tested, 0.063% active; further: potency means the concentration at half of the fitted maximal effect; % of control where 0% means no effect; nearly all actives have a fitted effect of over 45% in size
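p53-null H1299 cells stably carrying temperature-sensitive p53-A138V and a BP100-luciferase reporter were pinned with compounds (4-point, 1:5 series) and held 24 hrs at 37 deg C. Luminescence was read 10 min after detection reagent.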
GLP1R cytotox = qHTS of GLP-1 Receptor Inverse Agonists: Cytotox Screen. HEK293 cAMP-luciferase reporter cells, luminescence, 24 h. Potency, µM (series often up to 38.3 µM), for the others: top-dose activity change, negative = inhibition, usual class: inhibitors. AID 624418, 2012. 410,000 tested, 0.13% active;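 further: loss of luciferase light is scored as toxicity; potency means the concentration at half of the fitted maximal effect; on the % scale 0 is the no-effect control and ±100 the full control effect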
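Quantitative HTS format, 1536 wells, 200 cells/uL seeded. Compounds: 23 nL, 24 h, 37 °C. Detection: luciferase reagent, luminescence at 12 min RT; decreased signal taken as cytotoxic.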
GLP1R ag = qHTS of GLP-1 Receptor Agonists. Glucagon-like peptide 1 receptor (Homo sapiens), P43220. HEK293 GLP-1R CRE-luciferase, luminescence, 4-6 h; cells express a hypersensitive GLP-1R form. Potency, µM (series often up to 45.6 µM), for the others: at the top dose activation, actives largely listed as activators. 380,000 tested, 0.007% active; further: potency means the concentration at half of the fitted maximal effect; % of control where 0% means no effect
GLP1R inv ag = qHTS of GLP-1 Receptor Inverse Agonists (Inhibition Mode). Glucagon-like peptide 1 receptor (Homo sapiens), P43220. HEK293 GLP-1R CRE-luciferase, luminescence, 24 h; GLP-1R form is constitutively active. Potency, µM (doses to about 38.3 µM), without a hit: top-dose activity change, negative = inhibition, most hits filed as inhibitors. 410,000 tested, 1.6% active; further: potency means the concentration at half of the fitted maximal effect; on the % scale 0 is the no-effect control and ±100 the full control effect; nearly all actives have a fitted effect of over 55% in size
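HEK293 cells stably co-expressing a cAMP-responsive luciferase reporter and constitutively active GLP-1R were seeded, incubated 12 h, then exposed to compounds for 24 h at 37 C. Luminescence was read 12 min after detection reagent; inverse agonists lower signal.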
LDHA block = qHTS assay for inhibitors of human lactate dehydrogenase | L-lactate dehydrogenase A chain (Homo sapiens), P00338 | purified LDHA, NADH/diaphorase-resazurin fluorescence; active compounds read low | activity change, % (values are at about 110 or 230 µM) | 480,000 tested, 0.15% active; in the data active means activity change below about -30%; inconclusive means mostly about -25% to -30%;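 further: plate controls were DMSO wells for no effect and wells without enzyme for full effect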
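Human LDH5 at 2 nM final in Tris HCl pH 7.4 with 0.06 mM NADH and 0.2 mM pyruvate, reacted 5 minutes at room temperature. Remaining NADH coupled via diaphorase/resazurin; resorufin fluorescence read at 0 and 20 minutes, normalized to enzyme-free and DMSO wells.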
Starred values were filed as active, the others as inactive. Unless noted, the call rests on the fitted dose curve; in most records, active means well fitted curve in the direction sought with a large enough effect; inconclusive means small, poorly fitted or top-dose-only effect, or another doubt; inactive means no such curve, though single readings can be large; an effect the other way counts as inactive or inconclusive.

How did CCCCCCC(=O)NC(Nc1ccc(S(N)(=O)=O)cc1)C(Cl)(Cl)Cl (centres undefined) do in these assays?
ClpP mod: -0.2%; p53 reactivation: 1.5%; GLP1R cytotox: -13.9%; GLP1R ag: -11.2%; GLP1R inv ag: 8.91µM*; LDHA block: -2.6

What do the screens show for `CCCCOC1CC(c2ccc(OCc3ccc(OC)cc3)c(OC)c2)N(C)O1` (centres undefined)?
p53 reactivation: 9.3%; GLP1R cytotox: -17.2%; GLP1R ag: 11.1%; GLP1R inv ag: 10µM*; LDHA block: 3.8

How did S=C(NCc1ccccc1)N/N=C/c1ccccc1Br do in these assays?
LDHA block: -4.3

What do the screens show for `O=C(/C=C/c1cccs1)Nc1nccs1`?
ClpP mod: 1.5%; p53 reactivation: inconclusive; GLP1R cytotox: 0.3%; GLP1R ag: 0.7%; GLP1R inv ag: 3.2%; LDHA block: -11.1

How did CCN(c1ccccc1)S(=O)(=O)c1ccc(C(=O)Nc2cccc(NC(C)=O)c2)cc1 do in these assays?
ClpP mod: 1.1%; p53 reactivation: 0.8%; GLP1R cytotox: -3.1%; GLP1R ag: 11.5%; GLP1R inv ag: inconclusive; LDHA block: -1.8

What do the screens show for `COc1ccc(-c2ccc3c(c2)C2CC3CCN2C(=O)OCc2ccccc2)cc1` (centres undefined)?
ClpP mod: -7.0%; GLP1R cytotox: -21.9%; GLP1R ag: 13.7%; GLP1R inv ag: inconclusive; LDHA block: -0.1

What do the screens show for `C=CCNC(=O)c1c(N)n(-c2cccc(S(N)(=O)=O)c2)c2nc3ccccc3nc12`?
ClpP mod: 14.1µM*; p53 reactivation: 2.5%; GLP1R cytotox: inactive; GLP1R ag: -3.1%; GLP1R inv ag: inconclusive; LDHA block: -2.0

What do the screens show for `Cc1ccc(C(=O)NCCOc2cccc(C)c2)cc1`?
ClpP mod: -0.8%; p53 reactivation: 5.6%; GLP1R cytotox: 10.5%; GLP1R ag: 4.0%; GLP1R inv ag: 0.0%; LDHA block: 2.2

Results for CC(=O)NNC(=O)c1csc(-c2csc(C)n2)n1 ?
ClpP mod: 31.6µM*; p53 reactivation: -2.5%; GLP1R cytotox: -5.0%; GLP1R ag: -0.8%; GLP1R inv ag: -0.9%; LDHA block: -8.5

Results for O=C1CC(c2ccccc2)Cc2[nH]c(=O)c(-c3nc(-c4ccc(Cl)cc4)cs3)cc21 (centres undefined) ?
ClpP mod: -9.3%; GLP1R cytotox: 5.2%; GLP1R inv ag: inconclusive; LDHA block: -7.9

What do the screens show for `Cc1nc2nc(SCC(N)=O)[nH]c2cc1Br`?
ClpP mod: 15.8µM*; p53 reactivation: -12.7%; GLP1R cytotox: -3.6%; GLP1R ag: 1.1%; GLP1R inv ag: 38.8%; LDHA block: 0.2

What do the screens show for `Cn1c(=O)c2sccc2n(CC(=O)NCC2CCCO2)c1=O` (centres undefined)?
LDHA block: -40.6*

How did Cc1cc(NC(=O)c2c(-c3c(F)cccc3Cl)noc2C)no1 do in these assays?
ClpP mod: 1.8%; p53 reactivation: 2.4%; GLP1R cytotox: -1.2%; GLP1R ag: 0.1%; GLP1R inv ag: inconclusive; LDHA block: -3.1

How did Cc1ccc2nc3c(cc2c1)CN(Cc1ccco1)C(=NCC1CCCO1)S3 (centres undefined) do in these assays?
ClpP mod: -3.6%; p53 reactivation: -5.1%; GLP1R cytotox: -11.3%; GLP1R ag: -1.5%; GLP1R inv ag: 2.24µM*; LDHA block: 3.9

Results for COC(=O)c1ccc2c(c1)C(NC(C)=O)CCc1cc(OC)c(OC)c(OC)c1-2 (centres undefined) ?
ClpP mod: -2.4%; GLP1R cytotox: -62.8%; GLP1R ag: 1.2%; GLP1R inv ag: -62.3%; LDHA block: -8.8
